# Bioassay records: PubChem, Paczesny and Yang Labs, IUPUI and University of Michigan
# ST2 inh: inhibitors of human ST2 (IL1RL1) binding to IL-33, primary screen, biochemical, AlphaLISA | Interleukin-1 receptor-like 1 (Homo sapiens), Q01638 | AlphaLISA ST2-Fc/biotin-IL-33 interaction, 1 h | inhibition, % for hits at 17 µM | 2.3% of 78,000 active | AID 1259354, 2018; in the data active = inhibition above about 30%
# Target sequence (Q01638 whole entry, looked up): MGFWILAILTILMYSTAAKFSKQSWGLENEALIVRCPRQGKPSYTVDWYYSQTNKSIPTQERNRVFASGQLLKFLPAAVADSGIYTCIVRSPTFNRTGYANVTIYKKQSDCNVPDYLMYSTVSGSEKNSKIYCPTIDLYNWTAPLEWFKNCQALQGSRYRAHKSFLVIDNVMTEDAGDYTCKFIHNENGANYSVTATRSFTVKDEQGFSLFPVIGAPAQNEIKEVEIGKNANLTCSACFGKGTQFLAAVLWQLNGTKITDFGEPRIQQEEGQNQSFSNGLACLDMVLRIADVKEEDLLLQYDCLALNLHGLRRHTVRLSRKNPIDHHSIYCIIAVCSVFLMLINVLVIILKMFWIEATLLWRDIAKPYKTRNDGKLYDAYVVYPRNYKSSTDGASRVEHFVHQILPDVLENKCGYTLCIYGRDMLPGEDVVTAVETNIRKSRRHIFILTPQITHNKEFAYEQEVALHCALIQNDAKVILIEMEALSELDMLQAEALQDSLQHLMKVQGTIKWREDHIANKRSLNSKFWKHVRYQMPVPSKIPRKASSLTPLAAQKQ
# A number is an active result; i = inactive; ! = not confirmed by another sample. The entries come from a sample that favours hits as a whole.
SMILES,ST2 inh
CC1CCCCC1NS(=O)(=O)c1cc(Br)cc2c1N(C(=O)C1CC1)CC2 (stereo not drawn),i
O=[N+]([O-])c1ccc(N2CCN(S(=O)(=O)c3ccc(Cl)cc3)CC2)cc1,35.0%
O=C1N(Cc2cccc(Cl)c2)C[C@@H]2C[C@@H](c3ccc4nsnc4c3)N3CCC[C@@]123,40%
C=CCSC1=C(C#N)C2(CCCC2)C(C#N)C(=O)N1 (stereo not drawn),i
CCCCOc1ccc(OCCCC)c2c1nc(-c1ccccc1NC)c(=O)n2C,69%
CC(C)Cn1cc(C(=O)NC2CCCC2)c2c3ccccc3n(C)c2c1=O,i
CCN(CC)c1c(Cl)c(Cl)nc(Cl)c1C(=O)O,i
CN(Cc1cccc2cccnc12)c1ncnc2nc[nH]c12,i
CC1(C)Cc2c(sc3nc(SCc4ccc5c(c4)OCO5)n(-c4ccccc4)c(=O)c23)CO1,i
Cc1ccc2cc3cc(C(=O)NC(C)C)sc3nc2c1,i
COc1ccc2cc(C(=O)NC(C)=O)c(=Nc3ccc(F)cc3)oc2c1,i
O=C1/C(=C/c2ccccc2O)N=C2CCCCCN12,39%
Cc1cc(C)cc(N(C(=O)c2cccc(Cl)c2)C2C=CS(=O)(=O)C2)c1 (stereo not drawn),i
Cc1cccc(NC(=O)C(C)N(c2ccccc2)S(C)(=O)=O)c1 (stereo not drawn),i
CC1(C)CC(=O)c2c(nc3ccccc3c2NCCO)C1,i
c1ccc(-c2nnc(SCC3CCOCO3)n2-c2ccccc2)cc1 (stereo not drawn),31%
Cc1cc(Br)c2c(c1)=C(c1sc(Nc3ccccc3Cl)nc1O)C(=O)N=2,i
COc1ccc(Nc2ccc(OC)cc2)cc1,70%
Cc1cc(C)n(-c2cc(N3CCN(C(=O)c4ccco4)CC3)ccc2[N+](=O)[O-])n1,i
CC1C(=O)C(C)C(c2ccc(N(C)C)cc2)NC1c1ccc(N(C)C)cc1 (stereo not drawn),36%!
CC1=C(C(=O)Nc2ccc(Cl)cc2)C(c2ccc([N+](=O)[O-])cc2)n2ncnc2N1 (stereo not drawn),i
CCOc1ccc(-c2n[nH]c(C)c2Oc2ccccc2)c(O)c1,i
COc1ccccc1-n1c(SCC(=O)Nc2ccccc2)nc2c(c1=O)SCC2,35.0%!
NC(=O)c1ccc(NC(=O)C2CCCCC2)cc1,i
O=C(c1cc(C(c2ccccc2)c2ccccc2)no1)N1CCC(Oc2ccc(F)cc2)CC1,i
SMILES,ST2 inh
Cc1c(Cl)cccc1-n1ncnc1-c1cccc([N+](=O)[O-])c1,35%
Cc1ccc2nc(-c3cc(N=Cc4ccc([N+](=O)[O-])cc4)ccc3O)[nH]c2c1,38%
Cc1ccc2[nH]c3c(c2c1)CN(C(=O)C1CCCN(CC(N)=O)C1)CC3 (stereo not drawn),i
COc1cccc(CN2CCC(N3CCN(CCO)CC3)CC2)c1,i
Cc1ccc(-c2nc(C(N)=O)c3c(n2)n(-c2ccc(C)c(C)c2)c(=O)n3Cc2ccccc2)cc1C,i
CC(CN(C)c1nc(-c2cccnc2)nc2c1cnn2C)N1CCOCC1 (stereo not drawn),i
Cc1ccc(C2=N/C(=C\c3cccc([N+](=O)[O-])c3)C(=O)O2)cc1[N+](=O)[O-],i
O=C1N/C(=C\c2ccc(Cl)cc2)C(=O)N1Cc1ccc(Cl)cc1,i
Cc1cc(NCCN2CCOCC2)n2c(nc3ccccc32)c1C#N,i
CN(C)C(C(=O)N1CC(c2cccnc2)C1)c1ccccc1F (stereo not drawn),i
CCCc1cc2c(=O)c(-c3ccccn3)c(C)oc2cc1OC(C)=O,i
COc1cccc(Cc2nc(Cc3ccccc3)n[nH]2)c1,i
Cc1c(C)n2c3c(cccc13)CCC2,52.0%
O=C(CN1C(=O)/C(=C\c2ccc(Cl)cc2)Sc2ccccc21)N1CCOCC1,i
COc1ccc(NC2CCCN(C(=O)c3cnc(-c4cccnc4)nc3)C2)cc1 (stereo not drawn),i
O=c1oc2cc(O)ccc2cc1-c1nc(-c2ccc3ccccc3c2)cs1,i
O=C(c1coc(COc2ccc(F)cc2Cl)n1)N1C[C@H]2CC[C@@H]1C2,i
CC1CCCC(C)N1C(=O)c1cc(-c2ccc(Br)cc2)on1 (stereo not drawn),i
COc1ccc(C2(CNC(=O)c3ccc([N+](=O)[O-])cc3)CCCC2)cc1,i
CC1=C(C(=O)Nc2cccc(C)n2)C(c2cccc([N+](=O)[O-])c2)C2=C(CC(C)(C)CC2=O)N1 (stereo not drawn),i
Cc1nonc1OCCNC(=O)CCN1CCCCCCC1,i
CCOc1ccc(C(=O)Nc2c(C)cc(Br)cc2C)cc1[N+](=O)[O-],i
O=C(CN1C(=O)/C(=C\c2ccc(Cl)cc2)Sc2ccccc21)NCCN1CCCC1,33%
O=c1cc(CO)oc(C(Nc2ccccn2)c2ccc3c(c2)OCO3)c1O (stereo not drawn),i
Cc1cccn2c(=O)c3cc(C(=O)Nc4ccccc4F)sc3nc12,35%
SMILES,ST2 inh
O=C(O)c1c(S(=O)(=O)N2CCc3ccccc3C2)sc2c1CCNC2,i
CC(C)(C)N1C(=O)c2ccc(S(=O)(=O)c3ccc4c(c3)C(=O)N(C(C)(C)C)C4=O)cc2C1=O,30%
Cc1ccnc(NC(c2ccncc2)c2ccc3cccnc3c2O)c1 (stereo not drawn),i
CC(C)(O)C#Cc1ccc(C(=O)NCC(c2ccccc2)c2ccccc2)cc1,i
CCC(C)NC(=O)c1cnc(Nc2ccc(F)cc2)c2ccccc12 (stereo not drawn),i
O=c1c2ccccc2c(-c2cccs2)nn1CCc1ccccc1,35.0%
CC(=O)n1c2ccccc2c2cc([N+](=O)[O-])ccc21,i
Cc1cc(C)nc(NS(=O)(=O)c2ccc(NC(=O)c3ccc(-c4ccccc4)cc3)cc2)n1,i
O=C(O)C[C@@H]1CCN(C(=O)Cc2ccccc2)C[C@@H]1CCN1CCN(c2cccc(C(F)(F)F)c2)CC1,i
Cn1ccn2ncc(C(=O)NC3CCCN(C(=O)c4cccs4)C3)c12 (stereo not drawn),i
O=C1NC[C@@H](CCC(=O)N2CCCCC2)N2C[C@@H](NC(=S)NC3CC3)C[C@@H]12,i
COC(=O)[C@@H]1Cc2ncn(Cc3ccc(Cl)cc3)c2CN1C(=O)c1ccc(F)cc1,i
O=C(Nc1ccccc1C1CC1)c1ccc(Cl)cc1,i
Cc1ccc(NC(=O)COc2ccc(Cl)cc2)c([N+](=O)[O-])c1,i
Cc1cc[n+](C2C(c3ccc([N+](=O)[O-])cc3)C(C#N)=C([S-])NC2(O)C2CC2)cc1 (stereo not drawn),59%
CN1CCc2c(sc3c2C(=O)NC(c2cccc(Cl)c2)N3)C1 (stereo not drawn),i
CC(C)Cn1cc(C(=O)NCCCN2CCN(C)CC2)c2c3ccccc3n(C)c2c1=O,i
CC1(C)CC(=O)C2=C(C1)Nc1cc(C(=O)c3ccccc3)ccc1NC2c1cccs1 (stereo not drawn),i
O=C(NC1CCCC1)c1ccc(Cl)cc1Cl,i
O=c1[nH]nc(SCc2ccccc2Cl)c(=O)[nH]1,i
COc1ccc(N(CC(=O)Nc2ccc(F)cc2)S(C)(=O)=O)cc1Cl,i
Cc1ccc(NC(=O)c2ccc(Cl)cc2Cl)cc1[N+](=O)[O-],i
COc1ccc(-c2cc(C(=O)Nc3sc4c(c3C(N)=O)CCC(C)C4)no2)cc1OC (stereo not drawn),i
COc1ccc(C(Nc2ccccn2)c2ccc3ccc(C)nc3c2O)cc1C (stereo not drawn),31%
Fc1ccc(CNc2ncnc3c2cnn3-c2ccc(Cl)cc2)cc1,i
Cc1ccc(S(=O)(=O)N=C2C=C(Nc3cccc(C(=O)O)c3)C(=O)c3ccccc32)c(C)c1,48.0%
Cc1cccc(NC(=O)CN2C(=O)C(=O)c3ccccc32)c1,i
CCN(C(=O)C1(S(=O)(=O)c2ccc(Cl)cc2)CC1)c1ccc(C)c(C)c1,i
O=C(Nc1ccc(N2CCC(NC(c3ccncc3)c3ccc(Cl)cc3)CC2)cc1)C1CCCC1 (stereo not drawn),i
